Assay results: PubChem BioAssay AID1159580 (chemical genetic matrix, 2015)
Several values for one entry are separate records, joined by “and”; a condition that tells them apart may be missing. Equal entries are not always repeated. Screen size: about 5,500 compounds; about 2,000 (36%) were called active. Inconclusive results (about 18%) are left out. No stated cut-off is given here; in the data, active means normalized growth mostly below about 0.91 (no sharp cut-off); inconclusive means no clear call, values can overlap the other calls; inactive means mostly above about 0.92. The list shows a part of the results.

Test: chemical genetic growth profiling, strain panel (AID 1159580);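 further: tested at 20 µM; growth read once vehicle control cultures reached saturation at 30 °C; 1 = growth at the plate median or of vehicle wells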
Details: growth OD
[1] = S. cerevisiae deletion strains, locus YAL040C, strain CLN3, stronger effect = lower value
[2] = S. cerevisiae deletion strains, locus YCL061C, strain MRC1 (second series), stronger effect = lower value
[3] = S. cerevisiae deletion strains, locus YDR363W, strain ESC2, stronger effect = lower value
[4] = S. cerevisiae deletion strains, locus YER002W, strain NOP16, stronger effect = lower value
[5] = S. cerevisiae deletion strains, locus YJR075W, strain HOC1, stronger effect = lower value
[6] = S. cerevisiae deletion strains, locus YMR263W, strain SAP30, stronger effect = lower value
[7] = S. cerevisiae deletion strains, locus YMR307W, strain GAS1, stronger effect = lower value
[8] = S. cerevisiae deletion strains, locus YNL153C, strain GIM3, stronger effect = lower value
[9] = S. cerevisiae deletion strains, locus YNL175C, strain NOP13, stronger effect = lower value
[10] = S. cerevisiae deletion strains, locus YNL197C, strain WHI3, stronger effect = lower value
[11] = S. cerevisiae deletion strains, locus YNL224C, strain SQS1, stronger effect = lower value
[12] = S. cerevisiae deletion strains, locus YOR083W, strain WHI5 (second series), stronger effect = lower value

Measured: normalized growth

CNC(=O)Oc1ccc2c(c1)C1(C)CCN(C)C1N2C (stereo unspecified)
inactive: S. cerevisiae deletion strains, locus YAL013W, strain DEP1, stronger effect = lower value 0.999 | [1] 0.99 | S. cerevisiae deletion strains, locus YBR021W, strain FUR4, stronger effect = lower value 1.04 and 1.03 | S. cerevisiae deletion strains, locus YBR229C, strain ROT2, stronger effect = lower value 1 and 1.01 | S. cerevisiae deletion strains, locus YCL029C, strain bik1, stronger effect = lower value 0.991 and 1.01 | [2] 0.978 | S. cerevisiae deletion strains, locus YDL035C, strain GPR1, stronger effect = lower value 1.01 and 1 | S. cerevisiae deletion strains, locus YDL074C, strain BRE1, stronger effect = lower value 1.01 and 1 | S. cerevisiae deletion strains, locus YDL101C, strain DUN1, stronger effect = lower value 0.994 and 0.998 | S. cerevisiae deletion strains, locus YDL134C, strain PPH21, stronger effect = lower value 1.06 and 1 | S. cerevisiae deletion strains, locus YDL185W, strain tfp1, stronger effect = lower value 0.966 and 1.01 | S. cerevisiae deletion strains, locus YDL192W, strain arf1, stronger effect = lower value 1.02 and 1.01 | S. cerevisiae deletion strains, locus YDR101C, strain arx1, stronger effect = lower value 0.98 and 1.01 | S. cerevisiae deletion strains, locus YDR150W, strain NUM1, stronger effect = lower value 1.01 | S. cerevisiae deletion strains, locus YDR162C, strain NBP2, stronger effect = lower value 1.01 and 0.986 | S. cerevisiae deletion strains, locus YDR318W, strain mcm21, stronger effect = lower value 1.02 and 1.01 | [3] 0.964 | S. cerevisiae deletion strains, locus YDR388W, stronger effect = lower value 0.994 and 1.01 | S. cerevisiae deletion strains, locus YDR502C, strain sam2, stronger effect = lower value 0.993 and 0.995 | S. cerevisiae deletion strains, locus YEL061C, strain CIN8, stronger effect = lower value 1 and 1.01 | [4] 0.993 | S. cerevisiae deletion strains, locus YER110C, stronger effect = lower value 0.972 and 1.02 | S. cerevisiae deletion strains, locus YER155C, strain BEM2, stronger effect = lower value 0.995 and 1.01 | S. cerevisiae deletion strains, locus YER167W, strain BCK2, stronger effect = lower value 0.996 and 1.02 | S. cerevisiae deletion strains, locus YGL078C, strain dbp3, stronger effect = lower value 1.01 | S. cerevisiae deletion strains, locus YGL086W, strain mad1, stronger effect = lower value 0.957 and 1.01 | S. cerevisiae deletion strains, locus YGL248W, strain PDE1, stronger effect = lower value 1.02 and 1.01 | S. cerevisiae deletion strains, locus YGR078C, strain PAC10, stronger effect = lower value 1 and 0.991 | S. cerevisiae deletion strains, locus YGR135W, strain pre9, stronger effect = lower value 1.04 and 0.982 | S. cerevisiae deletion strains, locus YGR229C, strain SMI1, stronger effect = lower value 0.977 | S. cerevisiae deletion strains, locus YGR252W, strain gcn5, stronger effect = lower value 1.2 and 0.984 | S. cerevisiae deletion strains, locus YHR030C, strain SLT2, stronger effect = lower value 0.998 and 1.01 | S. cerevisiae deletion strains, locus YHR079C, strain IRE1 (second series), stronger effect = lower value 0.976 and 1.02 | S. cerevisiae deletion strains, locus YHR094C, strain hxt1, stronger effect = lower value 0.991 and 1.01 | S. cerevisiae deletion strains, locus YHR129C, strain ARP1, stronger effect = lower value 1 and 1.02 | S. cerevisiae deletion strains, locus YHR200W, strain rpn10, stronger effect = lower value 0.995 and 1.01 | S. cerevisiae deletion strains, locus YIL066C, strain RNR3, stronger effect = lower value 1 and 1.01 | S. cerevisiae deletion strains, locus YIL073C, strain SPO22, stronger effect = lower value 0.935 and 1.03 | S. cerevisiae deletion strains, locus YIL125W, strain kgd1, stronger effect = lower value 0.995 and 1.02 | S. cerevisiae deletion strains, locus YIR030C, strain dcg1, stronger effect = lower value 1 and 1.02 | S. cerevisiae deletion strains, locus YJL095W, strain BCK1, stronger effect = lower value 1.06 and 1.02 | S. cerevisiae deletion strains, locus YJL134W, strain LCB3, stronger effect = lower value 0.997 and 1 | S. cerevisiae deletion strains, locus YJL168C, strain set2, stronger effect = lower value 0.983 and 1.01 | S. cerevisiae deletion strains, locus YJL187C, strain SWE1 (second series), stronger effect = lower value 1.01 and 1 | S. cerevisiae deletion strains, locus YJR043C, strain POL32, stronger effect = lower value 1.02 and 1.04 | [5] 0.98 and 0.984 and 0.995 | S. cerevisiae deletion strains, locus YKL009W, strain mrt4, stronger effect = lower value 1.02 and 1.04 | S. cerevisiae deletion strains, locus YKL068W, stronger effect = lower value 0.976 and 1 | S. cerevisiae deletion strains, locus YKL085W, strain MDH1 (second series), stronger effect = lower value 0.98 and 1.02 | S. cerevisiae deletion strains, locus YKL085W, strain MDH1, stronger effect = lower value 0.98 and 1.02 | S. cerevisiae deletion strains, locus YKL190W, strain CNB1, stronger effect = lower value 1.01 | S. cerevisiae deletion strains, locus YKR001C, strain vps1, stronger effect = lower value 1 and 1.02 | S. cerevisiae deletion strains, locus YLR039C, strain RIC1, stronger effect = lower value 1.11 and 1.07 | S. cerevisiae deletion strains, locus YLR058C, strain SHM2, stronger effect = lower value 1.02 and 1.01 | S. cerevisiae deletion strains, locus YLR102C, strain apc9, stronger effect = lower value 0.974 and 1.02 | S. cerevisiae deletion strains, locus YLR262C, strain YPT6, stronger effect = lower value 1.14 and 1.01 | S. cerevisiae deletion strains, locus YLR268W, strain sec22, stronger effect = lower value 0.995 and 0.998 | S. cerevisiae deletion strains, locus YLR330W, strain CHS5, stronger effect = lower value 1 and 1.01 | S. cerevisiae deletion strains, locus YLR342W, strain FKS1 (second series), stronger effect = lower value 1.03 and 1.05 | S. cerevisiae deletion strains, locus YLR371W, strain rom2, stronger effect = lower value 0.979 and 1.02 | S. cerevisiae deletion strains, locus YLR418C, strain cdc73, stronger effect = lower value 1 and 0.92 | S. cerevisiae deletion strains, locus YML016C, strain PPZ1, stronger effect = lower value 0.99 and 1.01 | S. cerevisiae deletion strains, locus YML032C, strain rad52, stronger effect = lower value 1.04 and 1.02 | S. cerevisiae deletion strains, locus YML124C, strain tub3, stronger effect = lower value 0.992 and 1 | S. cerevisiae deletion strains, locus YMR078C, strain ctf18, stronger effect = lower value 0.981 and 1.02 | S. cerevisiae deletion strains, locus YMR223W, strain ubp8, stronger effect = lower value 1.03 and 1.02 | [6] 0.983 and 0.988 | [7] 1 and 1.24 and 1.1 | S. cerevisiae deletion strains, locus YNL067W, strain RPL9B, stronger effect = lower value 0.993 and 1 | S. cerevisiae deletion strains, locus YNL128W, strain TEP1, stronger effect = lower value 0.977 and 0.975 | [8] 1 | [9] 1.01 | [10] 1 | [11] 0.999 | S. cerevisiae deletion strains, locus YNL233W, strain BNI4, stronger effect = lower value 0.999 and 0.995 | S. cerevisiae deletion strains, locus YNL250W, strain rad50, stronger effect = lower value 0.94 and 1.02 | S. cerevisiae deletion strains, locus YNL271C, strain bni1, stronger effect = lower value 0.994 and 1.02 | S. cerevisiae deletion strains, locus YNL298W, strain CLA4, stronger effect = lower value 0.993 and 1.02 | S. cerevisiae deletion strains, locus YNL307C, strain MCK1, stronger effect = lower value 0.989 and 1.01 | S. cerevisiae deletion strains, locus YNL322C, strain KRE1, stronger effect = lower value 0.961 and 0.998 and 1.01 | S. cerevisiae deletion strains, locus YNR052C, strain pop2, stronger effect = lower value 1.01 and 1.02 | S. cerevisiae deletion strains, locus YOL006C, strain TOP1, stronger effect = lower value 0.949 and 0.93 | S. cerevisiae deletion strains, locus YOL012C, strain htz1 1.18 and 1.01 | S. cerevisiae deletion strains, locus YOL147C, strain pex11, stronger effect = lower value 0.995 and 1.01 | S. cerevisiae deletion strains, locus YOR061W, strain CKA2, stronger effect = lower value 1 and 1.01 | S. cerevisiae deletion strains, locus YOR069W, strain VPS5, stronger effect = lower value 0.996 and 1.01 | [12] 1.01 | S. cerevisiae deletion strains, locus YOR136W, strain idh2, stronger effect = lower value 0.979 and 1.01 | S. cerevisiae deletion strains, locus YOR144C, strain elg1, stronger effect = lower value 1 and 1.01 | S. cerevisiae deletion strains, locus YOR184W, strain ser1, stronger effect = lower value 1.05 and 1.06 | S. cerevisiae deletion strains, locus YOR316C, strain cot1, stronger effect = lower value 0.988 and 1.02 | S. cerevisiae deletion strains, locus YPL055C, strain LGE1, stronger effect = lower value 0.987 | S. cerevisiae deletion strains, locus YPL241C, strain CIN2, stronger effect = lower value 1.01 | S. cerevisiae deletion strains, locus YPR119W, strain clb2, stronger effect = lower value 0.984 and 1.01 | S. cerevisiae deletion strains, locus YPR141C, strain kar3, stronger effect = lower value 0.981 and 1.02 | S. cerevisiae deletion strains, locus YPR163C, strain tif3, stronger effect = lower value 0.992 and 1.01 | S. cerevisiae deletion strains, locus YPR167C, strain met16, stronger effect = lower value 0.999 and 1.02 | S. cerevisiae deletion strains, strain wtn01, stronger effect = lower value 0.962 and 1 | S. cerevisiae strains, strain wild type, stronger effect = lower value 1.01

NC(N)=NN=Cc1c(Cl)cccc1Cl
inactive: [1] 0.994 | [2] 0.999 | [3] 1.01 | [4] 1.01 | [5] 1.01 | [6] 1 | [7] 1.01 | [8] 0.999 | [9] 1.02 | [10] 1 | [11] 1.01 | [12] 1.01
